A short description of assay [1]: Tanguay_ZF_120hpf_EYE_legacy: (Legacy) Oregon State University Tanguay Lab 120 Hour Post-fertilization zebrafish Assay for Eye Malformation (AID 2283636).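 Note: binary presence or absence of eye malformation scored by brightfield in 120 hpf larvae.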 The essentials: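 Binary brightfield scoring of eye defects at 120 hpf after static exposure from 6 hpf of single pronase-dechorionated wild-type embryos (28C, 0.64% DMSO). Non-mortality endpoints omitted where embryos died; fit vs DMSO.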

The nature of assay [2]: Tanguay_ZF_120hpf_SNOU_legacy: (Legacy) Oregon State University Tanguay Lab 120 Hour Post-fertilization zebrafish Assay for Snout Malformation (AID 2283637). The essentials: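 Binary snout-malformation call at 120 hpf in wild-type 5D embryos, chorion removed by pronase, under static exposure from 6 hpf at 28C (0.64% DMSO). Embryos dying by 24 or 120 hpf excluded.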
Assay [3] is described as follows: Tanguay_ZF_120hpf_JAW_legacy: (Legacy) Oregon State University Tanguay Lab 120 Hour Post-fertilization zebrafish Assay for Jaw Malformation (AID 2283638).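 For AC50: active means more embryos with jaw malformation than DMSO controls.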 The essentials:
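Wild-type 5D embryos, chorion removed at 4 hpf, dosed singly from 6 hpf; 28C static, sealed, foil-covered, to 120 hpf. Endpoint: jaw defect yes/no (brightfield); mortality excludes scoring.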

Assay [4] can be described thus: Tanguay_ZF_120hpf_OTIC_legacy: (Legacy) Oregon State University Tanguay Lab 120 Hour Post-fertilization zebrafish Assay for Otic Vesicle Malformation (AID 2283639). A digest of the protocol:
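Binary scoring of otic vesicle defects at 120 hpf in zebrafish (Tropical 5D) held under static exposure at 28C, sealed and shaded, with final DMSO 0.64%. Embryos dying by 24 or 120 hpf excluded; fitted positively against DMSO.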

A short description of assay [5]: Tanguay_ZF_120hpf_BRAI_legacy: (Legacy) Oregon State University Tanguay Lab 120 Hour Post-fertilization zebrafish Assay for Brain Malformation (AID 2283641). The essentials:
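Static exposure of staged wild-type embryos until 120 hpf, kept at 28C with light excluded and final DMSO of 0.64% (vol/vol). Presence or absence of brain malformation was noted under brightfield; mortality precluded scoring.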

The nature of assay [6]: Tanguay_ZF_120hpf_SOMI_legacy: (Legacy) Oregon State University Tanguay Lab 120 Hour Post-fertilization zebrafish Assay for Somite Malformation (AID 2283647). A digest of the protocol:
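Somitogenesis defects are recorded as binary calls in whole larvae at 120 hpf after continuous static chemical exposure starting at 6 hpf in dechorionated 5D embryos. DMSO serves as negative control and baseline.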

The nature of assay [7]: Tanguay_ZF_120hpf_PFIN_legacy: (Legacy) Oregon State University Tanguay Lab 120 Hour Post-fertilization zebrafish Assay for Pectoral Fin Malformation (AID 2283648).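 Note: each larva judged yes or no for fin defect by brightfield with dead larvae skipped.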 A digest of the protocol: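 Pectoral fin malformation was recorded as a binary endpoint at 120 hpf in wild-type Tropical 5D larvae, which had been dechorionated and exposed statically from 6 hpf at 28C in 0.64% DMSO. Dead embryos were excluded.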

Assay [8] in a line: Tanguay_ZF_120hpf_CFIN_legacy: (Legacy) Oregon State University Tanguay Lab 120 Hour Post-fertilization zebrafish Assay for Caudal Fin Malformation (AID 2283649). The essentials:
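Single dechorionated 5D wild-type embryos are dosed at 6 hpf (final DMSO 0.64%) and held statically at 28C. Caudal fin malformation is recorded as present or absent at 120 hpf under brightfield, excluding dead embryos.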

Assay [9] can be described thus: Tanguay_ZF_120hpf_PIG_legacy: (Legacy) Oregon State University Tanguay Lab 120 Hour Post-fertilization zebrafish Assay for Pigmentation Malformation (AID 2283650). The essentials: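 Pigment malformation recorded as a binary call at 120 hpf in zebrafish (Tropical 5D) exposed singly from 6 hpf after pronase dechorionation. Static, sealed, 28C exposure, 0.64% DMSO; mortality excludes scoring; positive-direction fit against DMSO.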

A short description of assay [10]: Tanguay_ZF_120hpf_SWIM_legacy: (Legacy) Oregon State University Tanguay Lab 120 Hour Post-fertilization zebrafish Assay for Swim Bladder Malformation (AID 2283654).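 Note: swim bladder malformation in each larva scored yes or no under brightfield.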 The essentials:
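Scoring is binary for swim bladder defects at 120 hpf, by brightfield inspection of zebrafish larvae. Embryos were exposed singly from 6 hpf after pronase dechorionation, at 28C with 0.64% DMSO; mortality excluded scoring.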

A short description of assay [11]: Tanguay_ZF_120hpf_TRUN_legacy: (Legacy) Oregon State University Tanguay Lab 120 Hour Post-fertilization zebrafish Assay for Truncated Body (AID 2283655). A digest of the protocol:
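Single dechorionated zebrafish embryos received test chemical from 6 hpf in 0.64% DMSO, kept at 28C. At 120 hpf, brightfield inspection noted any truncated body.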

Assay [12] in a line: Tanguay_ZF_120hpf_NC_legacy: (Legacy) Oregon State University Tanguay Lab 120 Hour Post-fertilization zebrafish Assay for Notochord and Tail Malformation (AID 2283656). The essentials:
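Binary scoring of notochord distortion by brightfield microscopy; embryos dying were not scored. Wild-type Tropical 5D embryos, chorion removed, exposed singly and statically from 6 to 120 hpf, 28C, sealed, 0.64% DMSO.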

The nature of assay [13]: Tanguay_ZF_120hpf_TR_legacy: (Legacy) Oregon State University Tanguay Lab 120 Hour Post-fertilization zebrafish Assay for Touch Response (AID 2283667). The essentials:
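Binary touch-response endpoint in larvae at 120 hpf after static waterborne exposure from embryo stage (28°C, 0.64% DMSO vehicle, 5 uM trimethyltin chloride as positive control); embryos dead at 24 or 120 hpf excluded; fitted as gain versus DMSO.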

Assay [14] concerns Thyroperoxidase (TPO), gene 54314. Briefly: CCTE_Simmons_AUR_rTPO: CCTE's Amplex UltraRed Assay for Thyroperoxidase (TPO) Inhibition, Simmons Lab (AID 2283662).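 Note: potency for loss of signal meaning inhibition of peroxidase activity.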 A digest of the protocol: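 Cell-free peroxidase activity assay using rat thyroid gland microsomes with excess H2O2 (300 uM) and 25 uM Amplex UltraRed. Compounds tested from 5 nM to 87.5 uM; fluorescence measured after 30 min at 37C, analysed relative to DMSO baseline.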

The nature of assay [15]: CCTE_Simmons_CellTiterGLO_HEK293T: Viability Assessment in CCTE's Assays for Thyroperoxidase (TPO) Inhibition, Simmons Lab (AID 2283665).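 Note: cells exposed to compound for 24 h before readout; actives reduce ATP signal below DMSO vehicle meaning cytotoxicity.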 The essentials: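 Luciferase-coupled ATP content after 24 h exposure gives viability; 8-point series from 5 nM to 87.5 uM final in 0.5% DMSO. Human HEK293T cells, 1% FBS medium, three biological replicates, dichlone positive control.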
On the technique in general: ATP-based viability assays read luminescence as a measure of living cells.

A short description of assay [16]: Tanguay_ZF_120hpf_CIRC_legacy: (Legacy) Oregon State University Tanguay Lab 120 Hour Post-fertilization zebrafish Assay for Circulatory Malformation (AID 2283651). The essentials:
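Binary circulatory malformation call at 120 hpf by brightfield imaging of zebrafish larvae; chorion removed at 4 hpf, static exposure from 6 hpf in sealed dark plates at 28C, final DMSO 0.64%; non-mortality endpoints skipped if embryo died.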

Read-out in assay [17]: kallikrein-3 (KLK3), KLK3 (gene 354)
Briefly: LTEA_HepaRG_KLK3: Life Technologies and Expression Analysis (LTEA) Assay for kallikrein-3 (KLK3) using HepaRG (AID 2283652; active = hit-call score of the fitted dose curve at least 0.9, where 1 is the maximum; inactive = score below 0.9). To be noted: mRNA level, 48 h; actives raise or lower the signal. A digest of the protocol:
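KLK3 transcript levels were measured by TaqMan qRT-PCR with normalisation to three housekeeping genes. HepaRG cultures received chemicals for 48 h at up to 100 uM (half-log, 8 points, 0.5% DMSO vehicle), fitted in both directions against DMSO.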

Read-out in assay [18]: solute carrier (SLC10A1), SLC10A1 (gene 6554)
The assay can be described thus: LTEA_HepaRG_SLC10A1: Life Technologies and Expression Analysis (LTEA) Assay for solute carrier (SLC10A1) using HepaRG (AID 2283657; active = hit-call score of the fitted dose curve at least 0.9, where 1 is the maximum; inactive = score below 0.9). To be noted: mRNA level, 48 h; actives raise or lower the signal. A digest of the protocol:
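SLC10A1 transcript measured by TaqMan qRT-PCR, housekeeping-normalised, after 48 h chemical treatment of human HepaRG cells. Eight concentrations (half-log, max 100 uM, 0.5% DMSO vehicle) in duplicate; fitted bidirectionally against DMSO baseline.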

Read-out in assay [19]: matrix metalloproteinase-1 (MMP1), MMP1 (gene 4312)
Briefly: LTEA_HepaRG_MMP1: Life Technologies and Expression Analysis (LTEA) Assay for matrix metalloproteinase-1 (MMP1) using HepaRG (AID 2283658; active = hit-call score of the fitted dose curve at least 0.9, where 1 is the maximum; inactive = score below 0.9). The conditions noted are these: mRNA level, 48 h; actives raise or lower the signal. The essentials: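 In this screen, human liver HepaRG cultures receive each chemical in duplicate for 48 h (top 100 uM, 0.5% DMSO). MMP1 expression is then quantified by TaqMan qRT-PCR with ACTB/GAPDH/POLR2A normalization.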

The nature of assay [20]: Tanguay_ZF_120hpf_PE_legacy: (Legacy) Oregon State University Tanguay Lab 120 Hour Post-fertilization zebrafish Assay for Pericardial Edema (AID 2283640). The essentials: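 Zebrafish larvae are exposed from early development to 120 hpf at 28C, with 0.64% DMSO final. Each surviving larva receives a yes/no pericardial edema call by brightfield imaging, analysed relative to the DMSO baseline.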

The term AC50 denotes the concentration at which the activity in the assay is half-maximal.

Inconclusive results are not listed. Calls of active or inactive are those of the source. Rule for the calls, unless noted: active = hit-call score of the fitted dose curve at least 0.9, where 1 is the maximum; inconclusive = response in the unintended direction; inactive = score below 0.9.

As to `CCC[CH2][Sn]([Cl])([CH2]CCC)[CH2]CCC`, the compound was called inactive in [1], in assay [2], in [3], in [4], in [5] and in assay [6]. Further, the compound was called inactive in [7], in assay [8], in assay [9], in assay [10], in assay [11] and in [12]. Besides, the result in assay [13] was inactive.

Turning to `[O-][Cl+]O`, the compound was classed as inactive in [1], in assay [2], in assay [3], in assay [4], in assay [5] and in assay [6]. In addition, the result in assay [7], in [8], in assay [9], in assay [10] and in [13] was inactive.

On to `CCC(C)c1ccc(O)cc1` (stereo not drawn), for which the compound was classed as inactive in assay [1], in assay [2], in assay [3], in [4], in assay [5] and in [6]. For the same compound, the compound was called inactive in [7], in assay [8], in assay [10], in assay [11], in assay [12] and in [13]. The AC50 in assay [14] is 2.88 µM (active); in assay [15], 43.8 µM (active).

On to `O=P(OCCCl)(OCCCl)OCCCl`, for which the outcome in [1], in [2], in assay [3], in assay [4], in assay [5] and in assay [6] was inactive. Also, the compound was called inactive in assay [7], in assay [8], in [9], in assay [10] and in [11].

Take `Nc1ccc(N=Nc2ccccc2)cc1`: the compound was called inactive in [1], in assay [2], in assay [3], in assay [4], in assay [5] and in [6]. Moreover, the outcome in assay [7], in assay [10] and in [11] was inactive. Moreover, the results for the AC50 in [14] and in assay [15] were 2.53 µM (active) and 40.2 µM (active), respectively.

As to `CCN(CC)N=O`, the compound was classed as inactive in assay [1], in [2], in [3], in assay [4], in assay [5] and in assay [6]. Moreover, the compound was called inactive in assay [7], in assay [8], in assay [9], in assay [10], in [11] and in [12].

As to `O=C(Oc1ccc(Br)cc1)N1CCN2CCC1CC2`, the result in [1], in assay [2], in [3], in assay [4], in assay [5] and in assay [6] was inactive. For the same compound, the outcome in assay [7], in [8], in assay [9], in assay [16], in [10] and in assay [11] was inactive. The compound was called inactive in assay [12].

For the compound `ClC1=C(Cl)C2(Cl)C3C(Cl)C=CC3C1(Cl)C2(Cl)Cl` (stereo not drawn), the compound was called inactive in assay [1], in [2], in [3], in assay [4], in assay [5] and in assay [7]. In addition, the call in [9], in [16], in assay [17], in [10], in [18] and in assay [19] was inactive.

`C[C@]12C=CC3=C4CCC(=O)C=C4CC[C@H]3[C@@H]1CC[C@@H]2O`: the AC50 is 27.1 µM (active) in assay [1]; 43.3 µM (active) in assay [2]; 30.5 µM (active) in assay [3]; 27.1 µM (active) in [5]; 16.1 µM (active) in assay [18]; 7.23 µM (active) in assay [14]. Moreover, in assay [15], the AC50 is 6.42 µM (active). The result in assay [4], in [6], in [7], in assay [8], in [9] and in [10] was inactive. Moreover, the result in [11], in assay [12] and in [19] was inactive.

As for `Clc1ccc(C(c2ccc(Cl)cc2)C(Cl)Cl)cc1`, the compound was called inactive in [1], in [2], in [3], in assay [4], in assay [10] and in assay [11]. Also, the compound was called inactive in [12] and in assay [13].

Turning to `N#CC(Br)Br`, the result in [2], in assay [3], in assay [4], in [20], in assay [5] and in assay [6] was inactive. The result in assay [7], in assay [8], in assay [10], in [11], in [12] and in [13] was inactive.

(Values after PubChem BioAssay (EPA / NIEHS).)
